Sampled rows, rich in hits. Any-hit rate of the full collection: about 2.8%.
TRPM1 prom inh: MITF TRPM1 promoter inhibition in SK-MEL-5 cells | AID 488899 | 330,000 compounds, 0.83% hits | inhibition, % at 12.5 µM | SK-MEL-5 TRPM1 promoter luciferase, 24 h;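 active = mean inhibition across replicates of 60% or more, whatever share of single replicates reaches that level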
KKLEB tox: reduces viability of KKLEB cystic fibrosis airway cells; activity change (cytotoxicity), % at 5 µM; KKLEB CF airway cells viability, ATPlite luminescence, overnight; stronger effect = lower value; cells stimulated with P. aeruginosa culture filtrate; 360,000 compounds, 0.36% hits; AID 602141;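 active = corrected activity change at or below -50% at 5 µM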
Peg3 prom inh-1: reduces Peg3 promoter-driven luciferase expression in HeLa; HeLa PEG-Prom luciferase reporter, luminescence, overnight; inhibition, % at 20 µM; 360,000 compounds, 1.7% hits;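 active = inhibition of at least 50% at 20 µM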
B2AR ag: activates human beta-2 adrenergic receptor causing internalization; P07550; Am2.2-beta2AR cells, FAP receptor internalization, flow cytometry; response, % (test concentration not listed); 340,000 compounds, 0.43% hits;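 active = response above a set limit, near 3 SD of response in nonfluorescent compounds, cut at about 42% in these data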
Target sequence (P07550 whole entry, looked up): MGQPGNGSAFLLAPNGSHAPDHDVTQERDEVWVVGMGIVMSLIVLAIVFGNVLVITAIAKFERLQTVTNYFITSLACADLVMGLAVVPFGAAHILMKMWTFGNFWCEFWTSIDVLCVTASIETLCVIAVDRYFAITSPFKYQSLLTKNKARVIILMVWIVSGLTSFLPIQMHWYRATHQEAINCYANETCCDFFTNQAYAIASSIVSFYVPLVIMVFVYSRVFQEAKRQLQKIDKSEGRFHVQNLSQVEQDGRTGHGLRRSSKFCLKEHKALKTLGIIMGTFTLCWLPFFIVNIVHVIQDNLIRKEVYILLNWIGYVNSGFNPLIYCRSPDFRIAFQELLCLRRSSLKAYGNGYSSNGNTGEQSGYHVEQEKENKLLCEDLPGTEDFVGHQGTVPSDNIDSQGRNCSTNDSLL
CF NFkB block: blocks PAF-induced NF-kB reporter in cystic fibrosis cells; KKLEB NF-kB-GFP reporter, GFP fluorescence overnight; inhibition, % at 5 µM; 360,000 compounds, 0.86% hits; AID 588850;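 active = at least 50% inhibition at 5 µM, scaled per plate between neutral and stimulator controls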;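 note: PAF is a Pseudomonas aeruginosa culture filtrate used as stimulus; plate controls were PAF-stimulated DMSO wells for no effect and unstimulated DMSO wells for full effect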
HIF-2a inh: HIF-2a inhibition. 786-0 RCC cells HIF-2a reporter, luciferase luminescence, overnight. AID 624352. 360,000 compounds, 0.72% hits. inhibition, % at 18.8 µM;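 active = inhibition of the luminescence signal of 40% or more relative to plate controls, in a single-dose primary screen at 18.75 µM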
Peg3 prom inh-2: Peg3 promoter inhibition confirmation. HeLa PEG-Prom luciferase reporter, luminescence, overnight. shares compounds with Peg3 prom inh-1. inhibition, % at 20 µM. 1,300 compounds, 84% hits;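 active = at 20 µM dose, 40% or more inhibition averaged across four replicates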
Starred values were filed as active, the others as inactive; . = no result given.

SMILES	TRPM1 prom inh	KKLEB tox	Peg3 prom inh-1	B2AR ag	CF NFkB block	HIF-2a inh	Peg3 prom inh-2
COc1ccc(C(O)(CC(C)C)C(CN2CCOCC2)c2ccccc2)cc1 (stereo not drawn)	2.5	4.6	70.9*	-1.0	5.8	-1.5	73.2*
CCCNC(=O)C1(C)CCN1C(=O)Cc1ccc(C(C)(C)C)cc1 (stereo not drawn)	.	1.3	-9.4	.	1.9	6.5	.
Cc1ccc(C(=O)Nc2nc3ccccc3[nH]2)cc1	73.2*	-51.9*	70.5*	-8.9	-8.9	63.0*	63.5*
COCc1ccc(CN2CCCC(C(=O)Nc3ccccc3-c3ccc(OC)cc3)C2)o1 (stereo not drawn)	14.9	-1.4	12.7	3.7	-41.0	10.8	.
CCC(C)c1ccccc1NC(=O)COc1ccc(-n2cnnn2)cc1 (stereo not drawn)	-3.7	1.8	0.9	-0.4	-22.3	-1.0	.
CCc1ccc(NC(=O)NCC2CCN(Cc3cccc(Cl)c3)CC2)cc1	7.9	-2.2	35.3	4.0	5.1	14.8	.
Cc1cc(C)n(/N=C/c2ccccc2O)c(=O)c1	-10.0	10.5	-12.5	-0.6	-0.2	6.5	.
COc1cc2c(cc1OC)CN(c1nc(-c3cccnc3)nc3ccccc13)CC2	-8.4	8.0	64.9*	-3.4	5.5	-23.2	71.0*
C[C@@H]1CN([C@H](C)CO)S(=O)(=O)c2ccc(C#Cc3cccc(F)c3)cc2O[C@@H]1CN(C)C(=O)CN1CCOCC1	.	-5.4	0.9	.	8.7	8.1	.
CCOc1ccc(Nc2c3ccccc3nc3ccccc23)cc1	16.8	-8.6	84.6*	51.9*	-41.0	35.1	84.6*
COc1cc(C=NO)nc(-c2ccccn2)c1	79.2*	-16.4	52.2*	-32.0	18.0	1.7	64.6*
CCOc1cccc2sc(N(CCCN(C)C)C(=O)c3ccc(S(=O)(=O)N(C)Cc4ccccc4)cc3)nc12	94.5*	-26.0	98.2*	29.6	26.3	3.4	94.7*
COc1ccccc1N/C=C/c1onc(C)c1[N+](=O)[O-]	6.1	14.3	0.3	2.9	-40.0	-70.7	.
Nc1c(C(=O)Nc2cccc(C(=O)O)c2)sc2nc3c(cc12)CCCC3	80.4*	-16.9	69.1*	-2.5	13.2	76.8*	54.9*
O=C(C(=O)N1CCC(Cc2ccccc2)CC1)c1ccccc1	.	.	.	.	.	-9.6	.
CC(C)(C)OC(=O)N1CCC[C@@H]1C(=O)N1CCC[C@@H]1C(=O)NCc1ccccc1Cl	.	.	.	.	.	-3.3	.
COCCCNc1ccn2nc(-c3ccccc3)cc2n1	.	-2.5	-68.5	.	-3.8	5.1	.
COC(=O)C[C@@H]1CC[C@@H](NS(=O)(=O)c2ccccc2OC)[C@@H](CO)O1	.	.	.	.	.	9.4	.
c1ccc(CCNc2nc(-c3ccncc3)nc3ccccc23)cc1	17.5	-24.6	56.2*	14.6	8.6	17.3	69.3*
Cc1c([N+](=O)[O-])cc(N2C(=O)C=CC2=O)cc1[N+](=O)[O-]	50.0	-1.4	105.1*	1.5	3.1	21.3	98.3*
Cc1ccc2sc(N(CCCN(C)C)C(=O)c3ccc(S(=O)(=O)N(C)Cc4ccccc4)cc3)nc2c1C	77.9*	-33.1	65.5*	18.4	28.9	1.0	95.8*
O=S(=O)(c1ccc(Cl)cc1)N1CCN(Cc2ccc(O)c3ncccc23)CC1	64.0*	-2.2	52.5*	2.7	5.6	7.7	56.2*
O=C1NC(Cc2ccc(O)cc2)c2nc3ccc(F)cc3c(=O)n2-c2cc3ccccc3cc21 (stereo not drawn)	.	-16.7	54.1*	.	-2.8	-28.9	60.0*
COc1cc(CNCCN2CCOCC2)ccc1OCc1ccc(Cl)cc1Cl	-1.4	-4.4	56.7*	27.5	12.5	6.6	79.0*
Cc1ccc(S(=O)(=O)NC(=NCC(=O)O)c2ccc(F)cc2)cc1	1.1	-7.4	1.3	-5.8	14.2	8.5	.
SMILES	TRPM1 prom inh	KKLEB tox	Peg3 prom inh-1	B2AR ag	CF NFkB block	HIF-2a inh	Peg3 prom inh-2
Cc1ccc(C)c(S(=O)(=O)N2CCN(c3nc(-c4cccnc4)nc4ccccc34)CC2)c1	6.9	1.8	63.5*	6.2	13.2	-8.7	47.2*
CC1CCCC(C)N1C(=C(Cl)Cl)C(=C1SCCS1)[N+](=O)[O-] (stereo not drawn)	-19.9	-27.5	70.9*	13.1	25.5	30.2	59.0*
CCOCCC(=O)Nc1ccc2c(c1)c(=O)n(C)n2-c1ccccc1F	.	-1.4	-7.8	.	6.1	-0.8	.
COCCn1c(-c2ccc(-c3ccc([N+](=O)[O-])cc3Br)o2)nc2c1c(=O)[nH]c(=O)n2CC(C)C	7.2	-5.5	51.7*	-14.1	18.8	18.1	30.4
Cc1cnc(CNC(=O)CC2C(=O)NCCN2Cc2cccc(F)c2F)cn1 (stereo not drawn)	-0.2	11.3	-3.3	-6.7	-15.9	0.6	.
COc1cccc(NC(=O)c2nc(SC)ncc2Cl)c1	-4.8	13.9	-18.9	-3.5	-27.4	18.8	.
CN(C)Cc1csc(NC(=O)Nc2cccc(C(F)(F)F)c2)n1	.	7.3	18.6	.	20.3	-13.2	.
CC#CCN(Cc1ccco1)C(=O)C1CCC(=O)N(CCc2cccc(F)c2)C1 (stereo not drawn)	.	2.2	12.2	.	-1.0	17.2	.
COc1ccc2oc(=O)c(C(=O)Nc3ccccc3O)cc2c1	-56.1	-8.6	-197.4	15.7	-29.1	-222.9	.
CCC1(c2ccccc2)NC(=O)N(CC(=O)Nc2cc(S(=O)(=O)N3CCCCCC3)ccc2OC)C1=O (stereo not drawn)	5.9	-1.2	54.0*	13.5	1.4	23.7	69.9*
Cc1cnc(NC(=O)c2ccc(OCC3CCCO3)cc2)s1 (stereo not drawn)	26.3	-42.3	52.9*	1.4	16.5	19.1	10.7
O=S(=O)(c1ccc(Cl)cc1)N1CCN(Cc2ccncc2)CC1	9.9	7.3	-10.6	2.0	-3.9	17.3	.
O=C(c1ccc(S(=O)(=O)Nc2ccccc2F)cc1)N1CCCC1	6.4	-4.5	5.3	5.3	12.0	-2.9	.
CN(C)CCNC(=O)c1cc2c(=O)n(C)c3ccccc3c2n1C	0.9	2.9	5.9	-7.9	-10.1	-2.3	.
CCCCCC(=O)N1C[C@@H](n2cc(C3CC3)nn2)[C@H](O)C[C@@H]1c1ccccc1	.	0.7	4.0	.	-4.2	-0.9	.
Cc1ccc(-c2cc(C(=O)Nc3nccs3)c3ccccc3n2)c(C)c1	1.3	-5.7	90.6*	16.2	-35.7	10.5	61.1*
COc1cccc(-c2sc3ccc(OC)cc3c2-c2ccc(C(N)=O)cc2)c1	4.3	1.7	5.8	1.9	17.2	22.5	.
Cc1ccc(S(=O)(=O)N2C[C@H]3N(C(=O)OC(C)C)N(C(=O)OC(C)C)C[C@H](OC(=O)NCC4CCCCC4)[C@@]3(O)C2)cc1	.	8.9	24.9	.	12.6	-50.0	.

Compound activity as filed in PubChem BioAssay.
